miR122 inh: inhibitors of miR-122 in Huh7 cells | Huh7 miR-122 Renilla luciferase sensor, 48 h; neutral wells = 0, positive control = 100 | activation (reporter increase), % at 12.5 µM | hit rate 0.3% among 340,000 | AID 602342;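 active = mean replicate activation score at least 90 and every replicate individually at or above 90; inconclusive = only one of the two criteria met; inactive = neither criterion met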;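 also: higher luciferase means less miR-122 activity so hits act as miR-122 inhibitors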
PAX8 inh HTS: lowers PAX8-driven luciferase in RMG-I cells | RMG-I TPO-luciferase reporter, SteadyGlo, 24 h | inhibition, % at 12.6 µM | AID 652154 | hit rate 1.2% among 360,000;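 active = mean replicate inhibition at least 60% with every replicate also reaching 60%; inconclusive = only one of the two criteria is met; inactive = mean below 60% and not all replicates reaching 60%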;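 also: luciferase light reporting Pax8 driven TPO promoter activity; plate controls were median of neutral control wells for no effect and mitoxantrone controls for full effect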
Statin myotox sup: suppressors of simvastatin-induced myotoxicity in C2C12 myotubes; ATP luminescence, 48 h; scaled: DMSO 0, geranylgeraniol control 100; rescue of ATP level, % at 7.49 µM; hit rate 0.78% among 330,000;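 active = mean ATP rescue above about 67%, or every replicate alone reaching that limit, limit read from the data, passing the limit was not always enough; inconclusive = no clear call, values can overlap the other calls; inactive = mean under the limit and some replicate under it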;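 also: myotubes were challenged with 10 µM simvastatin during compound exposure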
INS-1E GSIS act: GLuc luminescence reporter in INS-1E cells, primary screen for activators of glucose-dependent secretion of insulin; INS-1E GLuc reporter insulin secretion, 2-3 h; activation, % at 16.6 µM; hit rate 0.61% among 370,000; AID 743287;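 active = lowest replicate activation of at least 40%, so every replicate reaches that level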;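 also: 0% = median of neutral control wells and 100% = median of IBMX positive control wells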
EWS-Fli inh: EWS/Fli transcriptional activity inhibition; A673 NR0B1-luciferase reporter, viability-normalised; inhibition, % at 12.6 µM; hit rate 0.67% among 350,000; AID 651661;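 active = mean inhibition of at least 50% after viability correction, with every replicate also passing that limit; inconclusive = mean reaches 50% but only one of two replicates passes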;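 also: firefly luciferase signal divided by Alamar Blue viability fluorescence both relative to DMSO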
Env fusion inh: blocks HIV Env-driven cell-cell fusion. HeLa-JRFL Env/CEM21 cell fusion, luciferase. inhibition, % at 12.3 µM. hit rate 1.1% among 360,000;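 active = mean replicate inhibition score of at least 50 and every replicate individually at or above 50; inconclusive = only one of the two criteria met; inactive = mean below 50 and not all replicates reaching 50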;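 also: 0% = plate neutral controls and 100% = maraviroc near 300 nM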
* hit, by the source's call; ? = inconclusive; · = no result shown; [ ] = another dose, or the depositor's remark. In the library only some 3.1% were active in any assay of this set; here they are far more common.

SMILES	miR122 inh	PAX8 inh HTS	Statin myotox sup	INS-1E GSIS act	EWS-Fli inh	Env fusion inh
O=C1O[C@@H](c2ccccc2)[C@@H](c2ccccc2)N2[C@@H](c3ccccc3OCCO)[C@]3(C(=O)Nc4ccc(C#CCCO)cc43)[C@@H](C(=O)N3CCCCCCC3)[C@H]12	·	92.5*	·	·	12.8	-16.8[16.7 µM]
CC(C)CN(C(=O)C1CCCCC1)C1CCS(=O)(=O)C1 (stereo not drawn)	0.9	-8.3	-2.6	41.3*	0.8	16.2
CCS(=O)(=O)Nc1ccc2c(c1)C(=O)N(C)[C@H]1CC[C@@H](CC(=O)N3CCOCC3)O[C@H]1CO2	-1.5[16.7 µM]	-6.0	0.2	6.1	-0.5	4.2[16.7 µM]
Cc1cc(NC(=O)CCCN2C(=O)/C(=C\c3cccs3)SC2=S)no1	-1.4	2.8	·	54.1*	·	3.5
C[C@@H]1CN([C@@H](C)CO)C(=O)c2cc(N(C)C)ccc2O[C@@H]1CN(C)S(=O)(=O)c1ccc(Cl)cc1	43.8[16.7 µM]	-4.9	-1.0	15.9	5.9	·
Nc1cccc2cc(S(=O)(=O)O)ccc12	-5.0	30.2	2.6	2.6	-10.3	6.0
CCC(=O)N1CCN(c2ccc(NC(=O)c3ccco3)cc2)CC1	-2.1	·	94.8*	·	·	·
O=C(c1cccc(S(=O)(=O)N2CCN(c3ccccc3)CC2)c1)N1CCCC(C(F)(F)F)C1 (stereo not drawn)	-8.7	8.0	-16.0	6.4	1.3	71.0*
C[C@H]1CN([C@@H](C)CO)S(=O)(=O)c2ccc(-c3cccc(C#N)c3)cc2O[C@H]1CN(C)Cc1cccc(F)c1	-8.8[16.7 µM]	11.0	-14.3	-1.1	20.6	74.1*[16.7 µM]
CC(=O)c1cccc(-c2ccnc3c2CC(C(=O)NCCc2ccccc2)O3)c1 (stereo not drawn)	8.1	1.2	-44.1	-6.1	54.4*	-207.2
N#C[C@@H]1[C@@H](c2ccccc2)[C@@H](CO)N1S(=O)(=O)Cc1ccccc1	·	0.8	15.8	12.9	-1.4	·
C[C@H]1CN([C@@H](C)CO)C(=O)c2cc(Br)cnc2O[C@@H]1CN(C)Cc1ccncc1	-2.4[16.7 µM]	·	16.7	7.0	1.4	-24.3[16.7 µM]
C=CC[C@@]1(C(=O)OC)N=C(c2ccc(OCCCO)cc2)O[C@@H]1c1ccccc1CN=[N+]=[N-]	·	0.3	·	·	3.4	2.0[16.7 µM]
CCCn1c(SCC(=O)N2CCCC2=O)nc2ccccc2c1=O	-6.4	·	10.2	46.0*	6.8	-4.5
Nc1cccc2c1C(=O)N(C(=O)c1cccc(S(=O)(=O)N3CCCC3)c1)C2=O	-3.2	·	137.7*	·	·	-11.6
Cc1cc(C)c(N=C2C(=O)Nc3ccccc32)c(C)c1	7.0	-3.0	12.5	-9.0	24.0	-17.9
COc1ccc(CCC(C)NCc2ccc(F)cc2)cc1 (stereo not drawn)	-6.5	5.9	18.9	8.0	2.4	?
CN(Cc1ccccc1)c1ncnc2[nH]ncc12	3.9	-20.0	-3.7	40.2*	-0.7	·
N#Cc1sc2nc(-c3ccccc3)cc(-c3ccco3)c2c1N	8.4	-10.9	·	·	·	-71.3
CC(C)NC(=O)N(C)C[C@@H]1Oc2ccc(NC(=O)CCCCCC(=O)Nc3ccccc3N)cc2C(=O)N([C@@H](C)CO)C[C@@H]1C	-9.8[16.7 µM]	·	·	8.9	-1.5	-13.5[16.7 µM]
CNC[C@H]1Oc2c(NC(=O)c3nc4ccccc4s3)cccc2C(=O)N([C@H](C)CO)C[C@@H]1C	-16.2[16.7 µM]	61.2*	30.6	9.4	58.4*	37.6[16.7 µM]
C/C=C/c1ccc2c(c1)O[C@H](CN(C)Cc1ccc(F)cc1)[C@H](C)CN([C@H](C)CO)S2(=O)=O	2.7[16.7 µM]	·	7.6	2.7	40.4	26.8[16.7 µM]
COc1ccccc1Nc1nc(N)nc(CCl)n1	-19.6	105.4*	·	13.1	57.2*	-9.4
C[C@H](CO)N1C[C@H](C)[C@H](CN(C)Cc2ccc3c(c2)OCO3)Oc2c(NS(=O)(=O)c3cn(C)cn3)cccc2C1=O	4.2[16.7 µM]	-13.8	-23.2	15.4	-4.7	9.0[16.7 µM]
CCCNC(=O)C[C@@H]1C[C@H]2c3cc(NC(=O)C4CCC4)ccc3O[C@H]2[C@H](CO)O1	1.6[16.7 µM]	-2.7	-7.7	1.5	1.7	·
SMILES	miR122 inh	PAX8 inh HTS	Statin myotox sup	INS-1E GSIS act	EWS-Fli inh	Env fusion inh
C[C@@H]1CCCCO[C@H](CN(C)C(=O)Nc2ccc(F)cc2)[C@@H](C)CN([C@@H](C)CO)C(=O)c2cc(NC(=O)C3CCCCC3)ccc2O1	-0.8[16.7 µM]	19.9	·	-1.5	8.3	-57.8[16.7 µM]
Cc1c(Cc2ccccc2)sc(NC(=O)C(C)(C)C)c1C(N)=O	·	47.5	·	46.0*	17.1	2.5
N#C/C(=C\c1cccs1)C(=O)c1ccccc1Cl	·	64.4*	·	-4.1	29.1	-173.0
C[C@@H]1CCCCO[C@@H](CN(C)C(=O)c2ccccc2)[C@@H](C)CN([C@@H](C)CO)C(=O)c2cc(NC(=O)CCC(F)(F)F)ccc2O1	1.8[16.7 µM]	-25.9	·	-10.0	-10.8	20.2[16.7 µM]
O=C(/C=C/Nc1ccc(Br)cc1F)c1ccccc1	·	-25.6	·	·	74.3*	-76.5
O=C(C[C@@H]1C=C[C@@H](NC(=O)NC2CCCC2)[C@@H](CO)O1)NCc1ccc(F)cc1	·	-4.7	-1.4	-1.0	-0.5	12.3[16.7 µM]
COc1ccc(Br)cc1CNC(=O)Nc1cccs1	106.1*	15.4	36.0	·	·	5.0
O=C(NCc1cccnc1)Nc1ccc(Cl)cc1Cl	4.0	-6.4	-1.1	8.6	0.7	56.9*
Cc1noc(C)c1S(=O)(=O)N(C)C[C@H]1OCCCC[C@@H](C)Oc2ccc(NC(=O)Nc3ccc(C(F)(F)F)cc3)cc2C(=O)N([C@@H](C)CO)C[C@@H]1C	-2.0[16.7 µM]	·	·	1.1	0.8	67.2*[16.7 µM]
CN(C)c1nc(C=C(C#N)C#N)c(Cl)n1-c1ccc(F)cc1	·	68.1*	·	8.5	38.0	-61.2
CN(C)c1ccc(C=c2c3cc([N+](=O)[O-])ccc3n3c2cc(-c2ccccc2)[n+]3C)cc1	-8.7	113.8*	-124.8	-29.4	56.3*	47.0
O=C(c1ccccc1)[C@@H]1[C@@H](C(=O)c2ccc(F)cc2)[C@@]2(C(=O)Nc3ccccc32)[C@H]2c3ccccc3C=CN12	84.9	14.1	·	1.7	-0.2	70.7*
O=C(N/N=C/c1ccco1)c1cc([N+](=O)[O-])cc([N+](=O)[O-])c1	·	-14.6	·	9.8	82.1*	14.3
CN(C)c1cc[n+](CC(=O)Nc2cccc([N+](=O)[O-])c2)cc1	·	-48.6	16.8	17.0	11.4	-5.5
